# Screening data: PubChem BioAssay, The Scripps Research Institute Molecular Screening Center
# Shown are actives, neighbours in structure and some others; about 2.6% of the full set was active somewhere.
# BaF3 parental = parental Ba/F3 cell viability inhibition, counter-screen for JAK2V617F inhibitor project, murine pro-B, CellTiter-Glo luminescence | CellTiter-Glo ATP luminescence | inhibition, % at 5.6 µM | 220,000 tested, 1.1% active | AID 1486, 2009;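 active = inhibition above a per-campaign cutoff, the mean inhibition of all tested compounds plus 3 SD, cut at about 27% in these data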;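 also: 0% = DMSO wells and 100% = JAK Inhibitor I control wells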
# DNA FID counter = compounds displacing fluorescent DNA intercalator, primary screen, artefact control for HCV NS3 helicase inhibitor project, biochemical, FID fluorescence; 290,000 tested, 0.17% active; inhibition, % at 7.9 µM; DNA fluorescent intercalator displacement; in the data active = inhibition above about 37%;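 also: 0% = vehicle and 100% = reference compound; higher means more ethidium bromide displaced from hairpin DNA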
# KLF5 inhibitor = KLF5 expression inhibitors, primary screen, DLD-1 cells, luminescence; DLD-1 KLF5 promoter-luciferase reporter; inhibition, % at 5 µM; 290,000 tested, 0.23% active;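 active = inhibition above a per-plate limit of that plate's mean compound inhibition plus 3 SD, cut at about 60% in these data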;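 also: 0% = DMSO wells and 100% = LY294002 at 200 µM; higher means less KLF5 promoter-driven luciferase light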
# Ba/F3 V617F tox = reduced viability of JAK2V617F-dependent Ba/F3 cells, primary screen, JAK2V617F inhibitor project, cell-based, Ba/F3 EpoR-JAK2V617F, luminescence; ATP luminescence; inhibition, % at 5.6 µM; 220,000 tested, 1.1% active;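 active = inhibition above the campaign mean plus 3 SD over all tested compounds, cut at about 24% in these data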;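 also: cytokine-independent growth of Ba/F3 cells driven by EpoR plus mutant JAK2; 0% = DMSO-treated cells and 100% = JAK inhibitor I control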
# IEC-6 tox = cytotoxicity in IEC-6 intestinal epithelial cells, primary screen, cytotoxicity control for KLF5 inhibitor project, cell-based, luminescence; IEC-6 cytotoxicity, luminescence viability; inhibition, % at 5 µM; 290,000 tested, 0.78% active; in the data active = inhibition above about 22%;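 also: 0% = plate median of test compound wells and 100% = cytotoxic reference compound wells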
# GPR7 antag = GPR7 receptor antagonists, primary screen, cell-based, fluorescence, single concentration; GPR7-expressing cells, fluorescence antagonist assay; inhibition, % at 4.4 µM; 290,000 tested, 1.1% active; AID 1861, 2009; in the data active = inhibition above about 16%, passing the limit was not always enough;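 also: cells stimulated with the agonist NPW; 0% = agonist with vehicle and 100% = vehicle without agonist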
# Target sequence (P48145 whole entry, looked up): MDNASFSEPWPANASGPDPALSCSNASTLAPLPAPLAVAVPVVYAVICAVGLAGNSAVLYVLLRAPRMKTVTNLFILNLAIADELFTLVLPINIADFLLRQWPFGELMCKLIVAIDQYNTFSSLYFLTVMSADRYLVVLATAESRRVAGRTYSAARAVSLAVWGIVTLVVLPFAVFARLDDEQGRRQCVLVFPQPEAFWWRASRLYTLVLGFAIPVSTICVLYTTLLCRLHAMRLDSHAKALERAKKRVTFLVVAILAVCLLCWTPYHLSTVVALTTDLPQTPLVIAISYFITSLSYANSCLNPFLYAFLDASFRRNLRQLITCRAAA
# BaF3 tox 2 = parental Ba/F3 cell viability inhibition, counter-screen for JAK2V617F inhibitor project, murine pro-B, CellTiter-Glo luminescence; cells kept alive by added IL-3; shares compounds with Ba/F3 V617F tox; 580 tested, 31% active; inhibition, % at 5.6 µM;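 active = cell growth inhibition above the hit limit set in the earlier mutant JAK2 cell screen, cut at about 27% in these data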;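 also: plate controls were DMSO-treated cells for no effect and JAK Inhibitor I control wells for full effect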
# JAK2V617F confrm = viability loss in Ba/F3 EpoR-JAK2V617F cells, confirmation, JAK2V617F inhibitor project, cell-based, luminescence, triplicate; CellTiter-Glo luminescence; 580 tested, 66% active; AID 1521, 2009; shares compounds with Ba/F3 V617F tox; inhibition, % at 5.6 µM;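 active = mean inhibition above the hit cutoff derived in the earlier primary screen, cut at about 25% in these data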;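 also: 0% = DMSO-treated cells and 100% = JAK inhibitor I control wells; higher means lower luminescence from reduced cell ATP and viability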
# Active calls of the source: *; . = no result shown.
SMILES,BaF3 parental,DNA FID counter,KLF5 inhibitor,Ba/F3 V617F tox,IEC-6 tox,GPR7 antag,BaF3 tox 2,JAK2V617F confrm
NC(=O)CSc1nnc(-c2ccc(S(=O)(=O)N3CCCCC3)cc2)n1-c1ccccc1,3,-26,-15,-3,-3,18,.,.
Cc1ccc(C=Nc2ccccc2C(N)=O)cc1,22,-1,13,42*,16,12,37*,78*
Cc1ccc(Nc2nnc(SCn3nnc4ccccc4c3=O)s2)cc1,5,-13,-19,0,3,-1,.,.
COCc1cc(=O)[nH]c(SCC(=O)Nc2ccccc2)n1,-4,-2,14,95*,-11,14,-4,-2
CC(Sc1ncc(C(F)(F)F)cc1Cl)C(=O)NC(N)=O (configuration not stated),3,-5,-25,39*,0,-8,0,-2
Cc1nc2c(-c3ccc(F)cc3)c(C)nn2c(C)c1CCC(=O)Nc1ccccc1F,-1,-3,-36,79*,0,3,-4,2
CCOC(=O)N1CCN(Cc2ccc3c(c2)OCO3)CC1,.,-3,-15,.,-6,-5,.,.
Cc1ccc(/C=N/NC(=O)c2cc(C)oc2C)cc1,-1,-10,-32,1,2,-5,.,.
CCCn1c(CC)nc([N+](=O)[O-])c1S(=O)(=O)c1ccccc1,8,1,3,49*,5,6,-2,70*
CCc1nnc(NC(=O)CSc2nnc(CNC(=O)c3ccc(OC)c(OC)c3)o2)s1,14,-29,-5,7,5,-12,.,.
Cc1cc(NC(=O)CCC(=O)N(c2ccc(C)c(F)c2)C(C(=O)NC2CCCC2)c2ccco2)no1 (configuration not stated),.,-45,-16,.,-3,-1,.,.
COC(=O)C(C)n1cnc2c(cnn2-c2ccc(Cl)cc2)c1=O (configuration not stated),3,-5,-19,1,-3,-14,.,.
O=C(CSc1ccc(-c2ccccc2)nn1)Nc1ccc2c(c1)OCCO2,8,-14,-29,46*,8,4,-4,-14
CCOc1ccccc1N1CCN(Cc2cccc(OC)c2O)CC1,4,4,11,40*,-1,1,-6,4
Cc1cc(SCC(=O)Nc2cccc(S(=O)(=O)NC3=NCCCCC3)c2)c(C)cc1Br,1,-32,-11,26*,1,-12,1,31*
Nc1[nH]n(-c2ccccc2)c(=O)c1N=Nc1ccc2c(c1)OCO2,6,3,-58,27*,4,-1,57*,44*
COc1ccc(CCNC(=O)CSc2nnc3ccc(-c4cccnc4)nn23)cc1OC,2,-14,13,4,1,-5,.,.
Cc1ccc(C)c(Cn2nnc3c(=O)[nH]c(C(=O)NCC4CCCO4)nc32)c1 (configuration not stated),4,-22,-16,28*,6,-15,-1,1
Nc1nc(CCl)nc(Nc2ccc3ccccc3c2)n1,24,-11,-59,100*,47*,3,9,99*
C=CCn1c(Sc2ncc([N+](=O)[O-])s2)n[nH]c1=O,25,4,-4,77*,11,0,-4,9
Cc1ccc(CNc2oc(C)nc2C#N)cc1,-1,1,-12,-5,1,2,.,.
NC(=O)/C(=N\OC(=O)c1ccco1)c1nc(-c2ccc(Br)cc2)cs1,6,0,-24,31*,-11,-7,3,31*
